Compounds without any hit were thinned out: in the full panel of roughly 83,000, 20% have a hit.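 Growth was measured after 48 h exposure to one concentration of compound in 96-well plates. Values under 10 count as active.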 Values without a mark were called inactive. Activity calls are given as the source filed them.

Among the data in PubChem BioAssay (NCI) are growth values, retold here.

This test has as its system UACC-62 melanoma. The test can be described thus: NCI-60 one-dose screen, 48 h (100 = growth as untreated, 0 = no growth, -100 = all killed). The note with it: 10 µM unless noted.
In the case of `COc1cc(OC)cc(C2=C3CC[C@@H]4[C@H](CC[C@]5(C)C(=O)CC[C@@H]45)C3=CC3C(O)c4cccnc4N4C(=O)COC234)c1` (stereo partly specified), the growth was 94.1%. The value for `CC(=O)Cc1nsc(NC(=O)c2cc(-c3cc(Cl)cc(Cl)c3)oc2C)n1` was 88.7%; that for `CCOC(=O)c1cn2ncnc(Oc3ccc(NC(=O)NC4CCCCC4)c(Cl)c3)c2c1C` was 80.4%; that for `Cc1nnc(NC(=O)c2nc(S(=O)(=O)Cc3ccc(F)cc3)ncc2Cl)s1` was 19.8%. The value for `C#CCOc1ccc2ncnc(Nc3ccc(NC(=O)CCl)cc3)c2c1` was -10.1% (active); that for `CCOC(=O)C#Cc1c(C(=O)OCC)nnn1[C@@H]1O[C@H](CO)[C@H]2OC3(CCCCC3)O[C@H]21` was 91.6%. The value for `C/C(=N/O)c1ccc(F)cc1` was 78.3%.

Take `CCOC(=O)Cn1c(O)c(N=Nc2ccc(S(N)(=O)=O)cc2)c2cc(Br)ccc21`: the growth is 83.3%. The value for `Cc1nc(N2CCOCC2)sc1S(N)(=O)=O` was 94%.

Turning to `COc1ccc(OC)c(C(=O)/C=C/c2cc3c(c(OC)c2OC)OCO3)c1`, the growth is 55.4%. As to `O=c1oc2ccccc2cc1C1=NN=C(SCc2ccccc2)SC1`, the growth is 101%. Consider `COc1ccc(C(=S)N2CCN(c3ccccc3Cl)CC2)cc1OC`, for which the growth was 89.2%.

In the case of `Cc1ccc(/C=C2\CN(C(=O)OC(C)(C)C)C/C(=C\c3ccc(C)cc3)C2=O)cc1`, the growth was 56.5%. As for `O=C(Nc1nn(-c2ccc(Cl)cc2Cl)nc1-c1ccccc1)c1ccccc1`, the figure is 84.9%; as for `CCN(CC)c1ccc(/C=C/C(=O)c2ccc(Nc3nc(Nc4ccccc4)nc(Nc4ccccc4)n3)cc2)cc1`, 54.8%.

For `COC(=O)[C@H]1CCCN1C[C@@H](O)CN1C(=O)/C(=C\c2cc(OC)c(OC)c(OC)c2)c2ccccc21`, the growth is 95.2%. The value for `CN(C)c1ccc(Nc2cc(-c3cccc(OC(F)(F)F)c3)nc3ccc(N4CCCC4)cc23)cc1` was 90.1%; that for `O=C(Nc1cc(Cl)ccc1O)c1ccc(Nc2ccnc(C(F)(F)F)c2)cc1` was 27.7%; that for `COc1cc(OC)c2sc(-c3ccc(-n4cncc4-c4ccc(OC)c(OC)c4)cc3)nc2c1` was 53.4%. As for `O=C1c2cccnc2C(=O)c2c1c(C(=O)NCCCN1CCCCC1)c1ccccn21`, the figure is -61.4% (active). The value for `CCOC(=O)c1ccc2[nH]c(O)c(C(=Nc3ccc(N(C)C(=O)CN4CCN(C)CC4)cc3)c3ccccc3)c2c1` was 17%. With `CCN1C(=O)N(CC)C2C1NN=c1s/c(=C\c3cccc([N+](=O)[O-])c3)c(=O)n12` (stereo unspecified), the growth was 32.5%. As for `CC1=C(Nc2ccc(N3CCN(C)CC3)cc2)C(=O)c2cncnc2C1=O`, the figure is 93.8%. The value for `O=C1Nc2ccc(Br)cc2/C1=N/c1n[nH]c(=S)s1` was 93.2%. For `CCN(c1ccc(Cl)cc1)c1nc(-c2ccc([N+](=O)[O-])cc2)cs1`, the growth is 79.8%.

On to `C=C(C)[C@@H]1CC[C@]2(C)[C@H](CC=C3[C@@H]4[C@H](C)[C@@H](C)CC[C@]4(CO)CC[C@]32C)[C@@]1(C)CCCN`, for which the growth is 79.4%.

For `O=C(/C=C(/C=C/c1cccc2[nH]ccc12)OB(F)F)/C=C/c1cccc2[nH]ccc12`, the growth was -51.8% (active).

Consider `CCN1CC(=O)N(/N=C2\C(=O)Nc3ccccc32)C1=S`, for which the growth is 76.4%. The value for `CCN1CCN(c2cc(C(=O)Nc3nc(-c4cc(OC)c(OC)c(OC)c4)cs3)cc(C(F)(F)F)c2)CC1` was 75.4%; that for `COc1ccc(-c2nc(/C=C3\SC(=NCc4ccccc4)NC3=O)c3ccccn23)cc1` was -49.7% (active).

For `CCOC(=O)C(=Cc1cccc(Br)c1)C(=O)OCC`, the growth was 44.2%. The value for `N#CC1=C(N)Oc2c(sc3c(F)cccc23)C1c1ccc(F)cc1` (stereo unspecified) was 29.2%; that for `CCOc1nc(-c2ccccc2)cc2c(O)c(C(=O)NN)[nH]c(=O)c12` was 106%.

As to `O=C1c2cccc(NCCN=Cc3cc(O)ccc3O)c2C(=O)c2c(NCCN=Cc3cc(O)ccc3O)cccc21`, the growth was 5.11% (active). The value for `C=CCn1cc(-c2nc3ccccc3s2)c2cc(-c3ccc4c5c(cccc35)C(=O)N(N)C4=O)ccc21` was 86.9%; that for `CCOC(=O)CNP(=O)(OC[C@@H](Cc1ccccc1)NC(=O)c1cc2ccccc2s1)Oc1ccccc1` (stereo partly specified) was 71.4%.
